PubChem BioAssay (NCI)
This is part of a sample that, as a whole, favours compounds with a hit. Of some 79,000 tested, about 15% had one in any assay. A number with no mark means an inactive call. Calls of active or inactive are those of the source. No stated cut-off is given here; in the data, active means growth inhibition above about 70%; inactive means the rest.

Tests used:
[1] = NCI Yeast Anticancer Drug Screen. Data for the rad50 strain (AID 155);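 further: 0% = growth of vehicle-only cultures of the same strain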; details: S. cerevisiae rad50 strain growth inhibition, hits give high values
Method in brief: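 Cells are treated with compound, grown, and their growth is then scored against vehicle-only cultures of the same repair-deficient yeast strain.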

[2] = NCI Yeast Anticancer Drug Screen. Data for the mec2-1 strain (AID 157); details: S. cerevisiae mec2-1 strain, hits give high values
Method in brief: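 Growth inhibition is read against vehicle-treated controls after compound exposure of the mec2-1 yeast strain, which is defective in DNA damage repair or cell cycle control.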

[3] = NCI Yeast Anticancer Drug Screen. Data for the sgs1 mgt1 strain (AID 161);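 further: 0% = growth of cultures given vehicle only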; details: S. cerevisiae sgs1 mgt1 strain, hits give high values
Method in brief: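 This yeast growth screen uses a strain with defined DNA-repair lesions; compound-treated growth is compared with vehicle-treated growth.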

[4] = NCI Yeast Anticancer Drug Screen. Data for the cln2 rad14 strain (AID 165);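 further: 0% = growth equal to vehicle treated cultures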; details: S. cerevisiae cln2 rad14 strain, hits give high values
Method in brief: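 Growth inhibition, relative to vehicle-treated controls, is the read-out. The test organism is a yeast strain with defined genetic alterations, cln2 rad14.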

[5] = NCI Yeast Anticancer Drug Screen. Data for the bub3 strain (AID 167); details: S. cerevisiae bub3 mutant strain, hits give high values
Method in brief: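 Part of a panel of yeast mutants defective in DNA damage repair or cell cycle regulation. Each strain is grown with compound, and inhibition is calculated relative to solvent-treated cultures.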

[6] = NCI Yeast Anticancer Drug Screen. Data for the mlh1 rad18 strain (AID 175); details: S. cerevisiae mlh1 rad18 strain growth inhibition, hits give high values
Method in brief: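 Cells of a genetically altered yeast strain, deficient in DNA damage repair, were treated with compound. Their growth was then compared with that of vehicle-treated cultures to give inhibition.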

[7] = at 5.0 µM (retest, dose inferred, filed as 0.5)
[8] = at 50.0 µM (retest, dose inferred, filed as 5.0)

## CC(C)CCOC(=O)c1ccc(O)cc1.[Zn+2]
[1]; [7]
  growth inhibition: 5%
[1]; [8]
  growth inhibition: 36%
[1]; at 50.0 µM
  growth inhibition: 76.1% (active)
[2]; [7]
  growth inhibition: -1%
[2]; [8]
  growth inhibition: 32%
[2]; at 50.0 µM
  growth inhibition: 65.6%
[3]; [7]
  growth inhibition: 3%
[3]; [8]
  growth inhibition: 29%
[3]; at 50.0 µM
  growth inhibition: 76.8% (active)
[4]; [7]
  growth inhibition: 2%
[4]; [8]
  growth inhibition: 17%
[4]; at 50.0 µM
  growth inhibition: 37%
[5]; [7]
  growth inhibition: 53%
[5]; [8]
  growth inhibition: 86% (active)
[5]; at 50.0 µM
  growth inhibition: 88.5% (active)
[6]; [7]
  growth inhibition: 3%
[6]; [8]
  growth inhibition: 35%
[6]; at 50.0 µM
  growth inhibition: 84.2% (active)

## O=C(CC(=O)c1ccccc1)CC(O)(c1ccccc1)c1ccccc1
[1]; [7]
  growth inhibition: 30%
[1]; [8]
  growth inhibition: 90% (active)
[1]; at 50.0 µM
  growth inhibition: 84.9% (active)
[2]; [7]
  growth inhibition: 32%
[2]; [8]
  growth inhibition: 94% (active)
[2]; at 50.0 µM
  growth inhibition: 89.1% (active)
[3]; [7]
  growth inhibition: 26%
[3]; [8]
  growth inhibition: 89% (active)
[3]; at 50.0 µM
  growth inhibition: 89.7% (active)
[4]; [7]
  growth inhibition: 27%
[4]; [8]
  growth inhibition: 72% (active)
[4]; at 50.0 µM
  growth inhibition: 87.6% (active)
[5]; [7]
  growth inhibition: 42%
[5]; [8]
  growth inhibition: 94% (active)
[5]; at 50.0 µM
  growth inhibition: 87.9% (active)
[6]; [7]
  growth inhibition: 42%
[6]; [8]
  growth inhibition: 88% (active)
[6]; at 50.0 µM
  growth inhibition: 86.5% (active)

## Cc1ccc2c(C3Cc4ccccc4N3C(=O)/C=C\C(=O)O)c(C)[nH]c2c1 (stereo not given)
[1]; [7]
  growth inhibition: 23%
[1]; [8]
  growth inhibition: 85% (active)
[1]; at 50.0 µM
  growth inhibition: 87.5% (active)
[2]; [7]
  growth inhibition: 24%
[2]; [8]
  growth inhibition: 91% (active)
[2]; at 50.0 µM
  growth inhibition: 88.7% (active)
[3]; [7]
  growth inhibition: 37%
[3]; [8]
  growth inhibition: 89% (active)
[3]; at 50.0 µM
  growth inhibition: 92.7% (active)
[4]; [7]
  growth inhibition: 27%
[4]; [8]
  growth inhibition: 82% (active)
[4]; at 50.0 µM
  growth inhibition: 90.1% (active)
[5]; [7]
  growth inhibition: 35%
[5]; [8]
  growth inhibition: 90% (active)
[5]; at 50.0 µM
  growth inhibition: 90.6% (active)
[6]; [7]
  growth inhibition: 39%
[6]; [8]
  growth inhibition: 95% (active)
[6]; at 50.0 µM
  growth inhibition: 89.1% (active)

## CN(C)c1nc(N(C)C)sc(=O)n1
[1]; [7]
  growth inhibition: 0%
[1]; [8]
  growth inhibition: 91% (active)
[1]; at 50.0 µM
  growth inhibition: 85% (active)
[2]; [7]
  growth inhibition: -4%
[2]; [8]
  growth inhibition: 28%
[2]; at 50.0 µM
  growth inhibition: 25.8%
[3]; [7]
  growth inhibition: 2%
[3]; [8]
  growth inhibition: 78% (active)
[3]; at 50.0 µM
  growth inhibition: 69%
[4]; [7]
  growth inhibition: 8%
[4]; [8]
  growth inhibition: 26%
[4]; at 50.0 µM
  growth inhibition: 1.5%
[5]; [7]
  growth inhibition: -10%
[5]; [8]
  growth inhibition: 37%
[5]; at 50.0 µM
  growth inhibition: -3.6%
[6]; [7]
  growth inhibition: 9%
[6]; [8]
  growth inhibition: 86% (active)
[6]; at 50.0 µM
  growth inhibition: 76.3% (active)

## O=C(C#CC(=O)[O][Sn]([c]1ccccc1)([c]1ccccc1)[c]1ccccc1)[O][Sn]([c]1ccccc1)([c]1ccccc1)[c]1ccccc1
[1]; [7]
  growth inhibition: 99% (active)
[1]; [8]
  growth inhibition: 99% (active)
[1]; at 50.0 µM
  growth inhibition: 99.1% (active)
[2]; [7]
  growth inhibition: 100% (active)
[2]; [8]
  growth inhibition: 99% (active)
[2]; at 50.0 µM
  growth inhibition: 99.5% (active)
[3]; [7]
  growth inhibition: 100% (active)
[3]; [8]
  growth inhibition: 99% (active)
[3]; at 50.0 µM
  growth inhibition: 99.5% (active)
[4]; [7]
  growth inhibition: 99% (active)
[4]; [8]
  growth inhibition: 99% (active)
[4]; at 50.0 µM
  growth inhibition: 98.4% (active)
[5]; [7]
  growth inhibition: 99% (active)
[5]; [8]
  growth inhibition: 99% (active)
[5]; at 50.0 µM
  growth inhibition: 99% (active)
[6]; [7]
  growth inhibition: 99% (active)
[6]; [8]
  growth inhibition: 99% (active)
[6]; at 50.0 µM
  growth inhibition: 99.2% (active)

## O=[N+]([O-])c1cc2[nH]cnc2c([N+](=O)[O-])c1NCc1ccccc1
[1]; [7]
  growth inhibition: 0%
[1]; [8]
  growth inhibition: 47%
[1]; at 50.0 µM
  growth inhibition: 68.5%
[2]; [7]
  growth inhibition: 0%
[2]; [8]
  growth inhibition: 29%
[2]; at 50.0 µM
  growth inhibition: 34.3%
[3]; [7]
  growth inhibition: -1%
[3]; [8]
  growth inhibition: 45%
[3]; at 50.0 µM
  growth inhibition: 80.5% (active)
[4]; [7]
  growth inhibition: -2%
[4]; [8]
  growth inhibition: 34%
[4]; at 50.0 µM
  growth inhibition: 24.2%
[5]; [7]
  growth inhibition: -4%
[5]; [8]
  growth inhibition: 25%
[5]; at 50.0 µM
  growth inhibition: 33.1%
[6]; [7]
  growth inhibition: -3%
[6]; [8]
  growth inhibition: 44%
[6]; at 50.0 µM
  growth inhibition: 72.5% (active)

## CC1(CCC(=O)O)c2ccc3ccccc3c2Oc2c1ccc1ccccc21
[1]; [7]
  growth inhibition: 79% (active)
[1]; [8]
  growth inhibition: 94% (active)
[1]; at 50.0 µM
  growth inhibition: 93.8% (active)
[2]; [7]
  growth inhibition: 92% (active)
[2]; [8]
  growth inhibition: 94% (active)
[2]; at 50.0 µM
  growth inhibition: 96.2% (active)
[3]; [7]
  growth inhibition: 81% (active)
[3]; [8]
  growth inhibition: 94% (active)
[3]; at 50.0 µM
  growth inhibition: 96% (active)
[4]; [7]
  growth inhibition: 77% (active)
[4]; [8]
  growth inhibition: 95% (active)
[4]; at 50.0 µM
  growth inhibition: 94.9% (active)
[5]; [7]
  growth inhibition: 51%
[5]; [8]
  growth inhibition: 92% (active)
[5]; at 50.0 µM
  growth inhibition: 95.9% (active)
[6]; [7]
  growth inhibition: 84% (active)
[6]; [8]
  growth inhibition: 92% (active)
[6]; at 50.0 µM
  growth inhibition: 94.8% (active)

## Cc1c(N=Nc2ccccc2Cl)c(-c2ccccc2)nn1C(=S)S
[1]; [7]
  growth inhibition: 16%
[1]; [8]
  growth inhibition: 90% (active)
[1]; at 50.0 µM
  growth inhibition: 96.2% (active)
[2]; [7]
  growth inhibition: -1%
[2]; [8]
  growth inhibition: 91% (active)
[2]; at 50.0 µM
  growth inhibition: 98.2% (active)
[3]; [7]
  growth inhibition: 4%
[3]; [8]
  growth inhibition: 95% (active)
[3]; at 50.0 µM
  growth inhibition: 97.8% (active)
[4]; [7]
  growth inhibition: -2%
[4]; [8]
  growth inhibition: 92% (active)
[4]; at 50.0 µM
  growth inhibition: 97.3% (active)
[5]; [7]
  growth inhibition: -3%
[5]; [8]
  growth inhibition: 85% (active)
[5]; at 50.0 µM
  growth inhibition: 97.3% (active)
[6]; [7]
  growth inhibition: -2%
[6]; [8]
  growth inhibition: 93% (active)
[6]; at 50.0 µM
  growth inhibition: 97.8% (active)

## CCC(=O)Nc1ccc(NC(C)=O)cc1
[1]; [7]
  growth inhibition: -6%
[1]; [8]
  growth inhibition: -9%
[1]; at 50.0 µM
  growth inhibition: -17.6%
[2]; [7]
  growth inhibition: -9%
[2]; [8]
  growth inhibition: 1%
[2]; at 50.0 µM
  growth inhibition: -6.9%
[3]; [7]
  growth inhibition: -5%
[3]; [8]
  growth inhibition: 6%
[3]; at 50.0 µM
  growth inhibition: -8.65%
[4]; [7]
  growth inhibition: 6%
[4]; [8]
  growth inhibition: -16%
[4]; at 50.0 µM
  growth inhibition: -11.6%
[5]; [7]
  growth inhibition: -10%
[5]; [8]
  growth inhibition: -3%
[5]; at 50.0 µM
  growth inhibition: 23.2%
[6]; [7]
  growth inhibition: -8%
[6]; [8]
  growth inhibition: -28%
[6]; at 50.0 µM
  growth inhibition: -8.9%

## O=P(Nc1ccccc1)(OCc1ccccc1)OCc1ccccc1
[1]; [7]
  growth inhibition: -4%
[1]; [8]
  growth inhibition: 98% (active)
[1]; at 50.0 µM
  growth inhibition: 98.5% (active)
[2]; [7]
  growth inhibition: 12%
[2]; [8]
  growth inhibition: 99% (active)
[2]; at 50.0 µM
  growth inhibition: 94.7% (active)
[3]; [7]
  growth inhibition: -4%
[3]; [8]
  growth inhibition: 99% (active)
[3]; at 50.0 µM
  growth inhibition: 98.8% (active)
[4]; [7]
  growth inhibition: 13%
[4]; [8]
  growth inhibition: 99% (active)
[4]; at 50.0 µM
  growth inhibition: 67%
[5]; [7]
  growth inhibition: 0%
[5]; [8]
  growth inhibition: 99% (active)
[5]; at 50.0 µM
  growth inhibition: 40.8%
[6]; [7]
  growth inhibition: 5%
[6]; [8]
  growth inhibition: 99% (active)
[6]; at 50.0 µM
  growth inhibition: 99.1% (active)
